Measurements as given in PubChem BioAssay (NCATS).
Values joined by “and” are separate entries in the source; they are usually repeats but may differ in a detail not shown here. Equal entries are not always repeated. Inconclusive results are not listed. Active and inactive are the calls of the source. Unless noted, calls follow the shape of the dose curve; as a rule, active = well fitted curve in the direction sought with a large enough effect; inconclusive = small, poorly fitted or top-dose-only effect, or another doubt; inactive = no such curve, though single readings can be large; an effect the other way counts as inactive or inconclusive.

Legend:
[1] = molecular target: Tyrosine-protein kinase Yes (Homo sapiens) (UniProt P07947); test: qHTS for small molecule inhibitors of Yes1 kinase: Primary Screen (AID 686947); also: nearly all actives have a fitted effect of over 60% in size; also: potency is read from the fitted curve at half-maximal effect
Procedure, shortened: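 ADP-Glo luminescence reports ADP formed by 4 nM Yes1 phosphorylating poly(E4Y) (0.3 mg/mL) with 0.1 mM ATP for 60 min at room temperature, following 20 min compound preincubation; normalised between DMSO wells with and without enzyme.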

[2] = qHTS for small molecule inhibitors of Yes1 kinase: Counter Assay (AID 686950);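 also: no kinase present so only ADP-Glo detection of a fixed ADP amount is tested; luminescence from ADP-Glo reporting ADP in a fixed ATP and ADP mixture; 0% = DMSO wells with ATP plus ADP and -100% = ATP-only wells without ADP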
Procedure, shortened: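 ADP-Glo luminescence read after a 60 min room-temperature incubation of compound with an ATP/ADP mix (0.08 mM/0.02 mM) and no kinase, following a 20 min compound preincubation. Signal scaled between ATP+ADP (max) and 0.1 mM ATP-only (min) wells; Tris pH 7.5, Mg2+, DTT.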

[3] = molecular target: Arylsulfatase A (Homo sapiens) (UniProt P15289); test: qHTS screen for enhancers of Arylsulfatase A (ASA1): LOPAC Validation Assay (AID 720538); conditions: outcome: dose series up to 57.5 µM
Procedure, shortened: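 MLD patient fibroblasts (SV40, ASA-I179S), 1536-well; adhere 6 hrs; cpd 48h, 37 degree C, 5% CO2; pNCS 0.5mM final in lysis buffer, 14h RT; stop 1N NaOH final; fluor. Ex525/Em598.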

[4] = qHTS for compounds that reverse cellular toxicity of Amyloid beta (A-beta) peptide in yeast: LOPAC Validation Assay (AID 720559);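 also: plate controls were DMSO for no effect and equimolar ferric chloride plus clioquinol rescue for full effect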
Procedure, shortened: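 Medium dispensed, compounds pinned, A-beta yeast suspension added; plates held at 30 C for 48 hr; absorbance measured at 600 nm to gauge growth; values scaled between DMSO and FeCl3/clioquinol (equimolar) controls.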

[5] = qHTS for Activators of Parkin Expression: LOPAC Validation Assay (NLuc Reporter) (AID 720572)
Procedure, shortened: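 Compound effects on Parkin promoter activity were measured as NanoLuc luminescence after 24 h at 37 C. The neuronal reporter line also carried FLuc, which was read first. LOPAC compounds were tested at 7 concentrations, with normalization to DMSO (0%) and positive control (100%).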

[6] = qHTS for Activators of Parkin Expression: LOPAC Validation Assay (FLuc Reporter) (AID 720573)
Procedure, shortened: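 Cells seeded, 24 h; compounds pinned, 7-pt dose response; 24 h at 37 C/5% CO2; volume reduced; FLuc reagent 10 min RT; luminescence read. Normalization: DMSO = 0, positive control = 100%.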

[7] = molecular target: T1, Hexokinase-4 (Homo sapiens) + Glucokinase regulatory protein (Homo sapiens) (UniProt P35557+Q14397); test: qHTS assay for inhibitors of recombinant human GCK-GKRP interaction: Diaphorase-coupled assay (AID 743205)
Procedure, shortened: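 25 mM Hepes pH 7.6, 5 mM glucose, 0.4 mM ATP, 4 U/ml G6PDH; 10 nM each GST-GCK/FLAG-GKRP. Kinetic fluorescence read, 1/min × 30 min. Normalized: DMSO ± enzyme = max/min.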

[8] = molecular target: T1, Hexokinase-4 (Homo sapiens) + Glucokinase regulatory protein (Homo sapiens); test: qHTS assay for inhibitors of recombinant human GCK-GKRP interaction: ADP-Glo assay (AID 743206);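 also: plate controls were DMSO plus enzyme for no effect and no enzyme for full effect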
Procedure, shortened: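 Pin-transferred compounds meet a 15 nM GST-GCK/15 nM FLAG-GKRP/2 uM S6P mix (dispense concentrations). ATP is then added to 0.4 mM final with 5 mM glucose, and the reaction runs 60 min at room temperature. ADP is quantified luminescently.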

[9] = molecular target: T1, Hexokinase-4 (Homo sapiens) + Glucokinase regulatory protein (Homo sapiens); test: qHTS assay for inhibitors of recombinant human GCK-GKRP interaction: HTRF assay (AID 743207);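 also: 0% = DMSO with GCK present and -100% = DMSO wells lacking GCK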
Procedure, shortened: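 5 nM GST-GCK + 5 nM FLAG-GKRP + 2 uM S6P, pH 7.1 buffer (25 mM Hepes, 2 mM MgCl2, 25 mM KCl, 1 mM DTT, Tween/BSA); pin-transferred cpd; anti-FLAG XL665/anti-GST K; 60 min RT; HTRF.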

[10] = qHTS Assay for Identifying Gametocytocidal Compounds (AID 743244); also: potency is read from the fitted curve at half-maximal effect;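 as to max response: % is scaled to controls: 0 for no effect and ±100 for the full control effect; actives lower the fluorescent signal which means gametocytes are killed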; conditions: P. falciparum 3D7 stage III-V gametocytes, alamarBlue, 72 h; max response: stronger effect = lower value
Procedure, shortened: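 Compounds are pinned into medium, gametocytes (stage III–V, 3D7, 20,000 cells/well) added, and plates held 72 h at 37 °C in 5% CO2. AlamarBlue follows for 24 h before fluorescence reading.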

[11] = qHTS profiling for inhibitors of Plasmodium falciparum (3D7) proliferation (AID 743322; call rule not given here;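 also: infected erythrocytes exposed to compound for 72 h before lysis; 100% = DMSO vehicle wells and 0% = 0.29 µM artemisinin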); conditions: P. falciparum 3D7 proliferation; at 28.7 µM (top of the series) unless noted
Procedure, shortened: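 Parasite DNA was quantified by SYBR Green I fluorescence (ex 485, em 535 nm) after overnight lysis in saponin/Triton buffer at room temperature. Cultures at 0.3% parasitemia and 2.5% hematocrit were first exposed to compound for 72 h at 37 C; signals were normalised to artemisinin (0.29 uM) and vehicle wells.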

[12] = qHTS profiling for inhibitors of Plasmodium falciparum (DD2) proliferation (AID 743323; call rule not given here); conditions: lower = more inhibition; at 28.7 µM (top of the series) unless noted
Procedure, shortened: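 P. falciparum Dd2-infected erythrocytes (0.3% parasitemia, 2.5% hematocrit) exposed 72 h at 37 C, 5% CO2. Lysis with SYBR Green, overnight at room temperature, fluorescence 485/535 nm; normalized to 0.29 uM artemisinin and DMSO.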

[13] = qHTS assay for environmental chemicals that activate the Aryl hydrocarbon Receptor (AhR) signaling pathway (AID 651777); conditions: 1A2-DRE human hepatoma cells, luciferase, 24 h; stronger effect = higher value; also: % of control where 0% means no effect; nearly all actives have a fitted effect of over 15% in size
Procedure, shortened: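 Induction of CYP1A2 transcription through AhR is detected by luciferase in 1A2-DRE hepatoma cells. Compounds or DMSO act for 24 hr at 37 C before a 30 min One-Glo step at room temperature.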

[14] = molecular target: Peroxisome proliferator-activated receptor alpha (Homo sapiens) (UniProt Q07869); test: qHTS assay for small molecule agonists of the peroxisome proliferator-activated receptor alpha (PPARalpha) signaling pathway (AID 651778); conditions: PathHunter PPARalpha complementation, chemiluminescence, 6 h; stronger effect = higher value; also: % of control where 0% means no effect
Procedure, shortened: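 Chemiluminescence from complemented enzyme reported PPARalpha activation in cells after 6 hr of compound treatment at 37 C. The detection reagent was incubated for 60 min at room temperature, and compounds were scored as agonists.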

[15] = molecular target: Nuclear receptor ROR-gamma (Homo sapiens) (UniProt P51449); test: qHTS assay for small molecule antagonists of the retinoid-related orphan receptor gamma (ROR-gamma) signaling pathway (AID 651802);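 also: CHO cells with doxycycline-induced ROR-gamma expression; luciferase reporter luminescence driven by ROR response element; % is scaled to controls: 0 for no effect and ±100 for the full control effect; nearly all actives have a fitted effect of over 60% in size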
Procedure, shortened: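 Luminescence (One-Glo, 30 min RT) measured 16 h after compound addition and doxycycline induction at 37C. Reporter: RORE-luciferase under TET-inducible ROR-gamma in CHO cells.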

[16] = qHTS assay for small molecule agonists of the antioxidant response element (ARE) signaling pathway measured by Nrf2-dependant transcriptional activity (AID 720636; active = well fitted curve in the direction sought with a large enough effect in the repeat runs; an effect the other way counts as inactive or inconclusive;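 also: HepG2 cells with an ARE-driven luciferase reporter; % of control where 0% means no effect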)
Procedure, shortened: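 We exposed ARE-luc HepG2 cells, seeded in assay medium with 1% dialyzed FBS and allowed 6 hr to adhere, to test compounds overnight (16 hr, 37 C) before measuring luciferase with ONE-Glo.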

[17] = qHTS assay for small molecule antagonists of the retinoid-related orphan receptor gamma (ROR-gamma) signaling pathway - cell viability counter screen (AID 720652; active = well fitted curve in the direction sought with a large enough effect in the repeat runs; an effect the other way counts as inactive or inconclusive;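 also: CHO reporter cells with doxycycline-induced ROR-gamma expression; compound exposure lasted 16 hr before ATP read; % is scaled to controls: 0 for no effect and ±100 for the full control effect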)
Procedure, shortened: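 Cytotoxicity counter screen: intracellular ATP (CellTiter-Glo luminescence) measured in the doxycycline-induced CHO RORE-luciferase reporter line after 16 hr compound exposure at 37 C, 5% CO2.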

[18] = qHTS assay for small molecule agonists of the antioxidant response element (ARE) signaling pathway measured by Nrf2-dependant transcriptional activity - cell viability counter screen (AID 720653; active = well fitted curve in the direction sought with a large enough effect in the repeat runs; an effect the other way counts as inactive or inconclusive; also: % is scaled to controls: 0 for no effect and ±100 for the full control effect); conditions: ARE-bla HepG2 viability, CellTiter-Glo ATP luminescence, 16 h; stronger effect = lower value
Procedure, shortened: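 Cytotoxicity counter screen: intracellular ATP quantified by CellTiter-Glo luminescence in the same ARE-bla HepG2 plates, after 16 h compound exposure and a 2 h beta-lactamase substrate step.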

[19] = qHTS assay for cell viability of HEK293 cells (AID 743288); conditions: ATP luminescence (CellTiter-Glo), 18 h; max response: stronger effect = lower value; also: % is scaled to controls: 0 for no effect and ±100 for the full control effect; nearly all actives have a fitted effect of over 50% in size
Procedure, shortened: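 Viable-cell counts were inferred from luciferase-based ATP content in HEK293 cells seeded at 2,000/well, pre-incubated ≥5 h, then dosed with DMSO-solubilised compounds for 18 h at 37 C.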

[20] = qHTS assay for cell viability of the p53RE-bla HCT-116 cell line (AID 743292); also: % is scaled to controls: 0 for no effect and ±100 for the full control effect; nearly all actives have a fitted effect of over 55% in size
Procedure, shortened: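 In this qHTS counter-screen, metabolically competent p53RE-bla HCT-116 cells were counted via their ATP content. Compounds were applied for 16 h at 37 C and luciferase-coupled luminescence was measured.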

T1 sequence (P35557 whole entry, looked up): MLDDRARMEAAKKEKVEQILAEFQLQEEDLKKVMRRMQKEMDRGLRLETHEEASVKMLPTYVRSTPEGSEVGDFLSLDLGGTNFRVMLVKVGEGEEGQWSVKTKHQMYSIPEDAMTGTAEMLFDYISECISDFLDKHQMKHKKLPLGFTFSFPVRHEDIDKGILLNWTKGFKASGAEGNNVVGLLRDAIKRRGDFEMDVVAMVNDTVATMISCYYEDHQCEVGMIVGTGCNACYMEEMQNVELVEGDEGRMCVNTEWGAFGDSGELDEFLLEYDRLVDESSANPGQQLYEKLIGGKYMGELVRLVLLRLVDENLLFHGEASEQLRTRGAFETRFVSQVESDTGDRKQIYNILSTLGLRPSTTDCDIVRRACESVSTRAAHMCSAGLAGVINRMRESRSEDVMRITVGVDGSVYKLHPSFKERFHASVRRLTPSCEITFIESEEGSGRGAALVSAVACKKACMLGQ
T1 sequence (Q14397 whole entry, looked up): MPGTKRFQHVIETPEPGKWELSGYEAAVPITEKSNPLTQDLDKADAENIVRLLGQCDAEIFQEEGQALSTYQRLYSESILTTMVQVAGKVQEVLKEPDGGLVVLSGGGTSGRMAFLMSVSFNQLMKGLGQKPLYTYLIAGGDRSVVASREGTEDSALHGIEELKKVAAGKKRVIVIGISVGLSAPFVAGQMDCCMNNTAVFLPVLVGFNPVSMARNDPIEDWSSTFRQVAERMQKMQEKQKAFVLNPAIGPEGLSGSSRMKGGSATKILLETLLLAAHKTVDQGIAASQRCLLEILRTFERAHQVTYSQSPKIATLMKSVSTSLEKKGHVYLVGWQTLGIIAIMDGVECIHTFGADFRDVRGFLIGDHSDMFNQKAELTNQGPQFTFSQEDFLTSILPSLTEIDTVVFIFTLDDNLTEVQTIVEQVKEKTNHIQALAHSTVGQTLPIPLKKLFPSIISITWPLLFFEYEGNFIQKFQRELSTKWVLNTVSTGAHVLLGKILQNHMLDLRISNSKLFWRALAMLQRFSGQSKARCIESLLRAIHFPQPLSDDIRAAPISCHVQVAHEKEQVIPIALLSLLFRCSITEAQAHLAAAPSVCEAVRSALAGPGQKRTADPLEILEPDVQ
Chain of Tyrosine-protein kinase Yes (Homo sapiens) (P07947 whole entry, looked up): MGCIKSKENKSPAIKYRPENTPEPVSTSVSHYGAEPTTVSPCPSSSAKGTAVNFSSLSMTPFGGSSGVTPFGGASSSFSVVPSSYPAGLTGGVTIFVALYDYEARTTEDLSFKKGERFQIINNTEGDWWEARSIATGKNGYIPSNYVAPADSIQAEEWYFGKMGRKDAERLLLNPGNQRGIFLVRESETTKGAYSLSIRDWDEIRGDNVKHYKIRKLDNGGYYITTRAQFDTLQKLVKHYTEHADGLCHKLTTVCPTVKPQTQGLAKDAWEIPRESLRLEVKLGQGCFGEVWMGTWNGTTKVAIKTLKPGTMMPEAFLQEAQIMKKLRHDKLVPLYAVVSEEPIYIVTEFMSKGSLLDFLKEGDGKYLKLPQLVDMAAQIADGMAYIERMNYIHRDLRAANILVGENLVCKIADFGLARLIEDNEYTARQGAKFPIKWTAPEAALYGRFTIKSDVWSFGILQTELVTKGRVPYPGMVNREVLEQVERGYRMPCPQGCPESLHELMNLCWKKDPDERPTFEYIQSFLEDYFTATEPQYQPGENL
Chain of Arylsulfatase A (Homo sapiens) (P15289 whole entry, looked up): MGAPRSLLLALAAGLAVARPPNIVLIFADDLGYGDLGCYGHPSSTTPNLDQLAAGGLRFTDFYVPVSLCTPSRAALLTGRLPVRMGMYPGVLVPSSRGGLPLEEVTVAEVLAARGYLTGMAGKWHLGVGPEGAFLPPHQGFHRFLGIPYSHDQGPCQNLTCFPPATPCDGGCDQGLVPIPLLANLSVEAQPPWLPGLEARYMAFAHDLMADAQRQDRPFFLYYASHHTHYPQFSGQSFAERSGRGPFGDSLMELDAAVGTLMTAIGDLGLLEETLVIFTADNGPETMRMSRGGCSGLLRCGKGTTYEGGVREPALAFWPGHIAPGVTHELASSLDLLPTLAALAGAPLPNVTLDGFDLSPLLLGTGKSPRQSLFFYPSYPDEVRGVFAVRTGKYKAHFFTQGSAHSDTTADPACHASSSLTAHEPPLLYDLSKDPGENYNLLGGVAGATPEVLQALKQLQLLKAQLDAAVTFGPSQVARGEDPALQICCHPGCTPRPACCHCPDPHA
Chain of Peroxisome proliferator-activated receptor alpha (Homo sapiens) (Q07869 whole entry, looked up): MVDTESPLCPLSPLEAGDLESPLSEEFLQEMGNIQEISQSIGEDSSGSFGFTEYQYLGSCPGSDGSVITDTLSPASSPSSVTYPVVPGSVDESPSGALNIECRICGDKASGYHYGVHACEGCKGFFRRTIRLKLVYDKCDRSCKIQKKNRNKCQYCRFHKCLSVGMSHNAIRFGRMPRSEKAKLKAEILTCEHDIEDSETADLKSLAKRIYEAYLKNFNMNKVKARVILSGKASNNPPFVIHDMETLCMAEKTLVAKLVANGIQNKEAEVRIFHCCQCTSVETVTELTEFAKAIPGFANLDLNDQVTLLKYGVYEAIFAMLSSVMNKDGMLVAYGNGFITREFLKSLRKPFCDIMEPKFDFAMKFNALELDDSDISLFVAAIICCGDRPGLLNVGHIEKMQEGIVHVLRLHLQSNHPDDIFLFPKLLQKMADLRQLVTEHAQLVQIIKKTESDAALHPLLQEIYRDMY
Chain of Nuclear receptor ROR-gamma (Homo sapiens) (P51449 whole entry, looked up): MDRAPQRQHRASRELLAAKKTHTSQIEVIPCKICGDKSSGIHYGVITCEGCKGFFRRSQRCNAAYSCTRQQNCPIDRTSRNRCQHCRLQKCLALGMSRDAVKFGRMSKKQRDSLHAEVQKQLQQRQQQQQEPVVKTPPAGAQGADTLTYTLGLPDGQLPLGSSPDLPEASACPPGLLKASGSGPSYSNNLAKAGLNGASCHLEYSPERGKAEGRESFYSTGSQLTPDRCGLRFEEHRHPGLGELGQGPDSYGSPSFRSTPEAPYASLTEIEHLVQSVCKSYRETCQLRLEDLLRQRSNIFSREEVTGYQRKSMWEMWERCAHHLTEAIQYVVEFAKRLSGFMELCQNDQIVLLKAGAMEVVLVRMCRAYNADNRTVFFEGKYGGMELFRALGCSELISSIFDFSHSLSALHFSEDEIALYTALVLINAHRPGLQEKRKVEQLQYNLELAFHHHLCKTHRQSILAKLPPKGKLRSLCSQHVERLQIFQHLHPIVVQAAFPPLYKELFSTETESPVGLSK

Cc1cccc(-c2[nH]c(C(C)(C)C)nc2-c2ccc3nccnc3c2)n1
54.8%: remaining parasite growth % (stronger effect = lower value) [11]
inactive: outcome [2] | outcome [3] | outcome [4] | Potency [5] | outcome [6] | outcome [7] | outcome [8] | outcome [9]
67.1%: activity, percent of control [12]
active: Potency [1] 688 nM | Potency [10] 662 nM

Cc1[nH]c(=O)c(C#N)cc1-c1ccc2nccn2c1
98.1%: activity, percent of control [12]
inactive: Potency [1] | outcome [2] | outcome [3] | outcome [4] | Potency [5] | outcome [6] | outcome [7] | outcome [9] | max response [10] -5.81% and 18.1%
105%: remaining parasite growth % (stronger effect = lower value) [11]

NS(=O)(=O)c1cc2c(cc1Cl)NC=NS2(=O)=O
inactive: activation [13] -1.42% | max response [14] -1.54% | outcome [15] | outcome [4] | Potency [5] | outcome [6] | outcome [16] | outcome [17] | max response [18] -14.4% | outcome [7] | outcome [9] | max response [10] -0.751% and 21.2% | max response [19] -1.12% | Potency [20]

O=C(NOC[C@H](O)CO)c1ccc(F)c(F)c1Nc1ccc(I)cc1F
98.3%: activity, percent of control [12]
inactive: Potency [1] | outcome [2] | max response [10] 24.9%
106%: remaining parasite growth % (stronger effect = lower value) [11]
